Experiment [1] in a line: ATG_CRE_CIS: Attagene CIS-FACTORIAL HepG2 Assay for human cAMP Responsive Element (CRE) binding protein 3 (AID 2282926). The following applies: HepG2 CRE cis-reporter, Attagene multiplexed mRNA; actives raise or lower the signal. An outline of the steps: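 Endogenous CRE-binding activity in HepG2 is reported through a cis-regulated transfected reporter. Following a day of exposure, mRNA levels are determined by reverse transcription PCR and fluorescent fragment analysis; fits run in both directions versus DMSO.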

Experiment [2] in a line: ATG_AP_1_CIS: Attagene CIS-FACTORIAL HepG2 Assay for human Activator Protein 1 (AP-1) (AID 2282931). As to conditions: HepG2 Attagene cis-factorial AP-1 reporter mRNA; actives raise or lower the signal. An outline of the steps:
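Bidirectional concentration-response fitting against DMSO controls. Underlying signal: reporter mRNA from cis-promoter constructs in transiently transfected HepG2, measured after 24 h by RT-PCR and capillary electrophoresis.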

Experiment [3] in a line: ATG_RORE_CIS: Attagene CIS-FACTORIAL HepG2 Assay for human RAR-related Orphan Receptor Element (RORE) (AID 2282959). As to conditions: HepG2 Attagene cis-factorial RORE reporter, mRNA; actives raise or lower the signal. An outline of the steps: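 Fluorescence intensity of reporter-specific cDNA fragments, separated by capillary electrophoresis, gives the signal. Source: HepG2 liver cells transiently transfected with cis-element reporters and exposed 24 h; DMSO-normalized bidirectional fit.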

Experiment [4] in a line: ATG_Sox_CIS: Attagene CIS-FACTORIAL HepG2 Assay for human SRY-box transcription factor (SOX) (AID 2282960). As to conditions: HepG2 Attagene cis-factorial SOX reporter, mRNA; actives raise or lower the signal. An outline of the steps:
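After 24 h of chemical treatment, transfected HepG2 reporter cells are lysed for total RNA. Transcript levels come from RT-PCR with labelled primer extension and capillary electrophoresis, analysed bidirectionally versus DMSO.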

The target of experiment [5] is Transcription factor Sp1 (Homo sapiens) (UniProt P08047). The experiment can be described thus: ATG_Sp1_CIS: Attagene CIS-FACTORIAL HepG2 Assay for human Specificity Protein 1 (Sp1) (AID 2282961). The following applies: HepG2 Sp1 cis-reporter transcription, actives raise or lower the signal. The method, boiled down:
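Sp1-driven reporter mRNA, read as capillary electrophoresis fluorescence after RT-PCR, in transiently transfected HepG2 cells dosed for 24 h; signal change in either direction relative to DMSO.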

The nature of experiment [6]: ATG_TA_CIS: Attagene CIS-FACTORIAL HepG2 Assay for human TA Basal Promoter (AID 2282964). As to conditions: HepG2 Attagene CIS-factorial TA basal promoter reporter; actives raise or lower the signal. The method, boiled down: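 Multiplexed mRNA reporter assay, HepG2, 24 h. Reporter cDNA amplified, 6-FAM primer-extended, HpaI-cut, CE-sized; DMSO = negative control and baseline.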

Experiment [7] can be described thus: ATG_TCF_b_cat_CIS: Attagene CIS-FACTORIAL HepG2 Assay for human T-Cell-Factor with beta-catenin (TCF/b-cat) (AID 2282965). As to conditions: HepG2 TCF/beta-catenin cis-reporter transcription, actives raise or lower the signal. An outline of the steps:
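Endogenous transcription factor activity is captured through cis-promoter reporter constructs transiently introduced into human HepG2 liver cells. Induced reporter mRNA is measured after 24 h and fitted bidirectionally relative to DMSO.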

Experiment [8] is described as follows: ATG_TAL_CIS: Attagene CIS-FACTORIAL HepG2 Assay for human TAL Basal Promoter (AID 2282966).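 Note: background control endpoint measuring basal TAL promoter reporter mRNA not a specific factor.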 The following applies: HepG2 Attagene cis-factorial TAL promoter reporter; actives raise or lower the signal. The method, boiled down:
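In this cell-based multiplex, HepG2 liver cells bearing cis-promoter reporter constructs are dosed for 24 hours. Total RNA is reverse-transcribed and amplified, labelled fragments are sized by capillary electrophoresis, and signal changes are fitted bidirectionally versus DMSO.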

Experiment [9] can be described thus: ATG_TGFb_CIS: Attagene CIS-FACTORIAL HepG2 Assay for human Transforming Growth Factor (TGF) (AID 2282967). The following applies: HepG2 Attagene CIS TGFb reporter, mRNA transcription; actives raise or lower the signal. The method, boiled down: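 Transcript-level reporter readout: HepG2 transfectants, 24 h exposure, RNA to cDNA, reporter-specific PCR, fluorescent primer extension, capillary sizing against ROX standards. Gain- or loss-of-signal relative to DMSO.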

The nature of experiment [10]: ATG_VDRE_CIS: Attagene CIS-FACTORIAL HepG2 Assay for human Vitamin D Receptor Element (VDRE) (AID 2282968). As to conditions: HepG2 VDRE cis-reporter transcription, actives raise or lower the signal. The method, boiled down:
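In transiently transfected HepG2 liver cells, gain or loss of reporter mRNA after 24 h exposure is scored relative to DMSO, using fluorescence detection by capillary electrophoresis of RT-PCR products.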

The target of experiment [11] is Transcriptional activator Myb (Homo sapiens) (UniProt P10242). The experiment can be described thus: ATG_Myb_CIS: Attagene CIS-FACTORIAL HepG2 Assay for human Myeloblastosis (Myb) Proto-Oncogene Transcription Factor (AID 2282986). As to conditions: HepG2 Attagene CIS-FACTORIAL Myb reporter transcription; actives raise or lower the signal. The method, boiled down: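 Fluorescence signals from capillary electrophoresis of RT-PCR-amplified reporter cDNA give the read-out. Cells: HepG2 transfected with multiple cis-regulated reporter units. Exposure lasts 24 hours; DMSO defines baseline for gain or loss of signal.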

Experiment [12] deals with Nuclear respiratory factor 1 (Homo sapiens) (UniProt Q16656). The experiment is described as follows: ATG_NRF1_CIS: Attagene CIS-FACTORIAL HepG2 Assay for human Nuclear Respiratory Factor 1 (NRF1) Orphan Gene (AID 2282987). As to conditions: HepG2 NRF1 cis-element reporter, Attagene multiplex; actives raise or lower the signal. An outline of the steps: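 Transcriptional reporter readout, one component of a 52-endpoint multiplexed HepG2 panel. Exposure 24 h; mRNA detected via RT-PCR and fluorescent capillary electrophoresis; fitting in both directions against DMSO.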

Experiment [13] can be described thus: ATG_NFI_CIS: Attagene CIS-FACTORIAL HepG2 Assay for human Nuclear Factor I (NFI) (AID 2282989). The following applies: HepG2 cis-regulatory reporter, NFI response element transcription; actives raise or lower the signal. An outline of the steps: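 After transient transfection of HepG2 with cis-promoter reporter constructs and 24 h dosing, RNA is reverse-transcribed, amplified, 6-FAM end-labelled and HpaI-digested before capillary analysis. Bidirectional curve fitting against DMSO.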

In experiment [14] the target is Cellular tumor antigen p53 (Homo sapiens) (UniProt P04637). The experiment is described as follows: ATG_p53_CIS: Attagene CIS-FACTORIAL HepG2 Assay for human p53 Transcription Factor (AID 2282994). The following applies: HepG2 p53 cis-element reporter, Attagene mRNA; actives raise or lower the signal. The method, boiled down: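 HepG2, transient MRTU transfection (cis promoter elements, endogenous TFs); 24 h dosing; RNA isolation, RT-PCR, 6-FAM primer extension, HpaI digest, CE fluorescence; bidirectional fit vs DMSO.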

Experiment [15] is described as follows: CCTE_Harrill_HTTr_Viability_MCF7: CCTE's 6-hour Cell Viability Assessment for the High-Throughput Transcriptomics (HTTr) Platform, in MCF-7 cells cultured in DMEM + 10% fetal bovine serum, Harrill Lab (AID 2284010). The method, boiled down: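 Membrane integrity was scored by high-content imaging of propidium iodide dye exclusion after a 6 h exposure across an eight-point dilution series. Data were fitted bidirectionally relative to DMSO as negative control and baseline.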

Experiment [16] in a line: CCTE_Harrill_HTTr_Apoptosis_MCF7: CCTE's 6-hour Apoptosis Assessment for the High-Throughput Transcriptomics (HTTr) Platform, in MCF-7 cells cultured in DMEM + 10% fetal bovine serum, Harrill Lab (AID 2284011). An outline of the steps:
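Read-out: CellEvent Caspase 3/7 Green signal by high content imaging, gain-of-signal indicating apoptosis. MCF-7 cells, DMEM + 10% FBS, eight-point dilution series, 6 h exposure. Curves fitted bidirectionally relative to DMSO negative control.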

The nature of experiment [17]: ATG_DR4_LXR_CIS: Attagene CIS-FACTORIAL HepG2 Assay for human Liver X Receptor (LXR), DR4 submotif (AID 2282929). As to conditions: HepG2 Attagene DR4 cis-reporter, mRNA transcription; actives raise or lower the signal. The method, boiled down:
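Measures endogenous transcription factor activity via a DR4-driven reporter transcript in human HepG2 cells. Compounds incubated 24 h; mRNA quantified by RT-PCR and capillary electrophoresis, analysed as gain or loss of signal versus DMSO.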

The target in experiment [18] is Hepatocyte nuclear factor 3-beta (Homo sapiens) (UniProt Q9Y261). The experiment is described as follows: ATG_FoxA2_CIS: Attagene CIS-FACTORIAL HepG2 Assay for human Forkhead box A2 (FOXA2) (AID 2282942). The following applies: HepG2 cis-reporter transcription factor activity, 24 h; actives raise or lower the signal. The method, boiled down: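 In transiently transfected human HepG2 cells, promoter-driven reporter mRNA levels after 24 h chemical exposure are determined via RT-PCR with capillary electrophoresis. DMSO serves as baseline for bidirectional fitting.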

Experiment [19] has as its target Hypoxia-inducible factor 1-alpha (Homo sapiens) (UniProt Q16665). The experiment is described as follows: ATG_HIF1a_CIS: Attagene CIS-FACTORIAL HepG2 Assay for human Hypoxia Inducible Factor 1 (HIF1A) (AID 2282951). As to conditions: HepG2 Attagene cis-factorial HIF1a reporter transcription; actives raise or lower the signal. An outline of the steps: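 In this multiplexed cell assay, HepG2 cells bearing transfected cis reporters are dosed for 24 h and reporter mRNA is read by RT-PCR plus capillary electrophoresis; signal increases and decreases are both scored against DMSO.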

For experiment [20], the target named is bovine Estrogen Receptor (ER), ESR1 (gene 407238) (UniProt P49884). The experiment can be described thus: NVS_NR_bER: NovaScreen (NVS) Nuclear Receptor Binding Assay for bovine Estrogen Receptor (ER) (AID 2283345; active = hit-call score of the fitted dose curve at least 0.9, where 1 is the maximum;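 note: actives lower the bound radioligand count which means they displace the ER ligand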). The method, boiled down:
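Bovine uterine membranes; tritiated or iodinated radioligand; competitive displacement; 18 h; scintillation read; DMSO negative control; 25 uM duplicates, then concentration series for actives.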

Results filed as inconclusive are left out. Active and inactive are the calls of the source. Rule for the calls, unless noted: active = hit-call score of the fitted dose curve at least 0.9, where 1 is the maximum; inactive = score below 0.9.

Sequence of Nuclear respiratory factor 1 (Homo sapiens) (Q16656 whole entry, looked up): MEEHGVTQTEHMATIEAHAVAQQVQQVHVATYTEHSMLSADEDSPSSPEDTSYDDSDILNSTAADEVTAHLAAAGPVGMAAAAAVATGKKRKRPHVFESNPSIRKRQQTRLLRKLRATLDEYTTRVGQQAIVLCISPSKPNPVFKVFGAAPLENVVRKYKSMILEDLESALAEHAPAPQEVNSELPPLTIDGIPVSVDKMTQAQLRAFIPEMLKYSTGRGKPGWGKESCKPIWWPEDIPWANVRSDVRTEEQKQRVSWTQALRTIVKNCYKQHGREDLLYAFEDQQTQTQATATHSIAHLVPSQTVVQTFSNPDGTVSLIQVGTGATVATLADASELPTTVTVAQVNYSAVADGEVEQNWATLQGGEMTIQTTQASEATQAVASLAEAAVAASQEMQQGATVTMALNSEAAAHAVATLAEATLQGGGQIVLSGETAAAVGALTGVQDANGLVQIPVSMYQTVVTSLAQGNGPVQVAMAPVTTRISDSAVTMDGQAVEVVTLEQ
Sequence of Transcription factor Sp1 (Homo sapiens) (P08047 whole entry, looked up): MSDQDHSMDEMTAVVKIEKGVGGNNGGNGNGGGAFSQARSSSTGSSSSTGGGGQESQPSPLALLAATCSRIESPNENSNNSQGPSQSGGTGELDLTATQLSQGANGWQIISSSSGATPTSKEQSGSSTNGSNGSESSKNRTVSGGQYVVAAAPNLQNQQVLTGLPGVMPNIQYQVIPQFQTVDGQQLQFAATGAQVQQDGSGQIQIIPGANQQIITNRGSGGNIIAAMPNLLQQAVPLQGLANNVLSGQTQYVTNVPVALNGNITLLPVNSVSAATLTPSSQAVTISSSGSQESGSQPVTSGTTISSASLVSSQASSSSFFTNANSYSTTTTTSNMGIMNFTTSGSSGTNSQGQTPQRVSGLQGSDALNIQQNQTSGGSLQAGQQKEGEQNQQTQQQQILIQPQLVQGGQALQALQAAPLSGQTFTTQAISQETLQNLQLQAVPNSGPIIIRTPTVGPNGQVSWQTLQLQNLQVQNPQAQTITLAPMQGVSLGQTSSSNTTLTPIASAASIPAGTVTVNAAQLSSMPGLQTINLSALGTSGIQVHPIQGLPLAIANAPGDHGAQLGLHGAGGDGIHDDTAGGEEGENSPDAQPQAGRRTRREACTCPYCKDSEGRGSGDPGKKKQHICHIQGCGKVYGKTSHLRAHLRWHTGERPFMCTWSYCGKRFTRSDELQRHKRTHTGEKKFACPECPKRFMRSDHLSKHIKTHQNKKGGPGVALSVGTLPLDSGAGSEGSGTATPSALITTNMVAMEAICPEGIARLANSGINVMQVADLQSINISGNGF
Sequence of Cellular tumor antigen p53 (Homo sapiens) (P04637 whole entry, looked up): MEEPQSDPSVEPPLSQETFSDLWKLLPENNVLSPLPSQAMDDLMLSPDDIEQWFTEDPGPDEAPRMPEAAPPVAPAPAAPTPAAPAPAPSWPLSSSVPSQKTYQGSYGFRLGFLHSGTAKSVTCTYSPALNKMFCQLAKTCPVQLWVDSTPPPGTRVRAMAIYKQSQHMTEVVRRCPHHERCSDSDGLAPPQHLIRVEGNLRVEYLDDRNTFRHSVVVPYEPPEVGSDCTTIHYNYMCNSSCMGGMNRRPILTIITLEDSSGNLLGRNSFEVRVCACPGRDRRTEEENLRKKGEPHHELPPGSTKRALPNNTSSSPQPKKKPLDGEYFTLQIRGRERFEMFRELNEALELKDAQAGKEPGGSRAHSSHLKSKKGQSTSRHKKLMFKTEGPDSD
Sequence of Hepatocyte nuclear factor 3-beta (Homo sapiens) (Q9Y261 whole entry, looked up): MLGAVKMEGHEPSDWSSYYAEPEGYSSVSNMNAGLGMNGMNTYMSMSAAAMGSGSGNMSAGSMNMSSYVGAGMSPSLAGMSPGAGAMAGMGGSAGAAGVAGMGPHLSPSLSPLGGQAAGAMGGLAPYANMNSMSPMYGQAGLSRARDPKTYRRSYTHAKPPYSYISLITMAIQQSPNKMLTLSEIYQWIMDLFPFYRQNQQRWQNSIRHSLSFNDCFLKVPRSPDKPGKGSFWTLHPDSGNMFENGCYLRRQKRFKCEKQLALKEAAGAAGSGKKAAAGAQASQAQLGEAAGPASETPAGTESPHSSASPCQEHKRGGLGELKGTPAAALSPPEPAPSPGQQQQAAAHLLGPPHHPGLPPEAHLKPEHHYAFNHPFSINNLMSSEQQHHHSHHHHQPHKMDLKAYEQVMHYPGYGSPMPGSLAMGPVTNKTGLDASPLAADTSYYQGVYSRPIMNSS
Sequence of Hypoxia-inducible factor 1-alpha (Homo sapiens) (Q16665 whole entry, looked up): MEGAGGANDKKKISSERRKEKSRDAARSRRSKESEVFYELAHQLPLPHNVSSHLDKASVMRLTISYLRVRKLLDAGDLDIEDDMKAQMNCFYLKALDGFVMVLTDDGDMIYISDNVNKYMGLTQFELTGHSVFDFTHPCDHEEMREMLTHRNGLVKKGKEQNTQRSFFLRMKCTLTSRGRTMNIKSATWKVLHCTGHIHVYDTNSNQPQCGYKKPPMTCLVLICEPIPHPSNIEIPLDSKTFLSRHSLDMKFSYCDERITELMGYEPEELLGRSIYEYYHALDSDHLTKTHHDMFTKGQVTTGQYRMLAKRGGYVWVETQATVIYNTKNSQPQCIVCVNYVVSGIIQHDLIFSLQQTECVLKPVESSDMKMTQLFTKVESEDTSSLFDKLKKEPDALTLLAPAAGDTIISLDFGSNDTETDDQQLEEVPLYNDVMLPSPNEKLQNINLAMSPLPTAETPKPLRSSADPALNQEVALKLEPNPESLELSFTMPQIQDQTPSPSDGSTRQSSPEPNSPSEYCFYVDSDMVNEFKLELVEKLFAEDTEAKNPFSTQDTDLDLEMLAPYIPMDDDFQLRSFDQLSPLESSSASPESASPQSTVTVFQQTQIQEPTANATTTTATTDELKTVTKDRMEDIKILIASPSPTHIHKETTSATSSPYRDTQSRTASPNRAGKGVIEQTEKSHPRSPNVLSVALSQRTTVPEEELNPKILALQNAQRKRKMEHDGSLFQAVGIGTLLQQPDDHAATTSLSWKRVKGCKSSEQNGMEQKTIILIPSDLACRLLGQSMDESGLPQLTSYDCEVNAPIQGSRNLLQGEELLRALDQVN
Sequence of Transcriptional activator Myb (Homo sapiens) (P10242 whole entry, looked up): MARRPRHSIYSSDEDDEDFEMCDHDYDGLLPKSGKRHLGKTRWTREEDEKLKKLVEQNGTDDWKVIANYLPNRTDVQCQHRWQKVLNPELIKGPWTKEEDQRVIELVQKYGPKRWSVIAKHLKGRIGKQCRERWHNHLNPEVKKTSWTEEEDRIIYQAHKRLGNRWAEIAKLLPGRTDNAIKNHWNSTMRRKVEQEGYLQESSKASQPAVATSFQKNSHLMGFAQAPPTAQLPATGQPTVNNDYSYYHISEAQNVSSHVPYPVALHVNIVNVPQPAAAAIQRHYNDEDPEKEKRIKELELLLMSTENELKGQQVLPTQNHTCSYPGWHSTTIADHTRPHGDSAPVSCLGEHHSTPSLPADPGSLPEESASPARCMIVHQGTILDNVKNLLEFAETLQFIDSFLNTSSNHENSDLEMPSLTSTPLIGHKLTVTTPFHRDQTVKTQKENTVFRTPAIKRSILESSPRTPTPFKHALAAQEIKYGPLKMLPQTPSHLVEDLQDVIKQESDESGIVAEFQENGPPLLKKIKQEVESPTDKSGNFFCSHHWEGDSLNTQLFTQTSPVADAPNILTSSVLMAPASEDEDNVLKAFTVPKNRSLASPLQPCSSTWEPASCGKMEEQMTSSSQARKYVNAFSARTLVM
Sequence of bovine Estrogen Receptor (ER), ESR1 (gene 407238) (P49884 whole entry, looked up): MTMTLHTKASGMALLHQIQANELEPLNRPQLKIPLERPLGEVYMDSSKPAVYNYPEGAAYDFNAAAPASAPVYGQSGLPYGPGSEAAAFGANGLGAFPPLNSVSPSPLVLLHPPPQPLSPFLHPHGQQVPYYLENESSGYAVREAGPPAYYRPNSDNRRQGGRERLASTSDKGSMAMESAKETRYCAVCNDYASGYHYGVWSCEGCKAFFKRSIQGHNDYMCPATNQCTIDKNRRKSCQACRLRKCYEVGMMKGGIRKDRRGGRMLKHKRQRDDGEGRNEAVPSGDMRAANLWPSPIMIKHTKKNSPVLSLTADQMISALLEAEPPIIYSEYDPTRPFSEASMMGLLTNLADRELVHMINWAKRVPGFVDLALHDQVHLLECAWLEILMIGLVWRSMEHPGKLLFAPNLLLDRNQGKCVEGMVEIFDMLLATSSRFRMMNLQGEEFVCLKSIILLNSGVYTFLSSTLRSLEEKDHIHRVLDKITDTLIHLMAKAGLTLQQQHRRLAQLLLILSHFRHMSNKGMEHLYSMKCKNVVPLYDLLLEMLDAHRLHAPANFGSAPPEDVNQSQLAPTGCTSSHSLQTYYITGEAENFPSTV

In general, AC50 refers to the concentration at which the activity in the assay is half-maximal. Turning to `O=C(C1CCCCC1)N1CC(=O)N2CCc3ccccc3C2C1` (configuration not stated), the molecule was classed as inactive in experiment [1], in experiment [2], in [3], in experiment [4], in [5] and in experiment [6]. For the same molecule, the molecule was called inactive in experiment [7], in experiment [8], in experiment [9], in [11], in experiment [12] and in experiment [13]. The molecule was called inactive in [14], in [15] and in experiment [16]. Further, the AC50 in experiment [10] was 13.7 µM (active).
Take `COc1c2occc2cc2ccc(=O)oc12`: the molecule was classed as inactive in [1], in experiment [17], in experiment [2], in [18], in experiment [3] and in experiment [4]. For the same molecule, the call in experiment [5], in [6], in experiment [7], in experiment [8], in experiment [9] and in experiment [11] was inactive. Besides, the call in experiment [14], in experiment [15] and in [16] was inactive. Also, the AC50 in experiment [10] was 53.7 µM (active).
On to `CC(=O)OC(C)(C)Cc1ccccc1`, for which the call in [1], in [17], in [2], in experiment [18], in [19] and in experiment [3] was inactive. Moreover, the molecule was classed as inactive in experiment [4], in experiment [5], in experiment [6], in [7], in experiment [8] and in experiment [9]. In addition, the call in experiment [10], in experiment [11], in experiment [12], in experiment [13] and in [14] was inactive.
For `CC(C)(C)C(=O)C(=O)O`, in experiment [20], the call was inactive.
As to `CCCCC(CC)COC(=O)C=Cc1ccc(OC)cc1` (configuration not stated), the result in [15] and in experiment [16] was inactive.
Regarding `OCCc1ccccn1`, the result in [1], in experiment [17], in [2], in experiment [18], in [19] and in experiment [3] was inactive. In addition, the outcome in experiment [4], in experiment [5], in experiment [6], in experiment [7], in experiment [8] and in [9] was inactive. Moreover, the molecule was called inactive in experiment [10], in [11], in [12], in [13] and in experiment [14].
Take `Oc1ccc(Cl)cc1C1CCCC1`: the AC50 in experiment [1] is 33.4 µM (active); in experiment [17], 43.2 µM (active); in [4], 37.5 µM (active); in experiment [5] it was 33.4 µM (active); in experiment [7] it was 61.4 µM (active); in [8] it was 54.9 µM (active). Also, the AC50 in experiment [12] was 44.1 µM (active); in [13] it was 33.4 µM (active); in [14] it was 56.7 µM (active). In addition, the molecule was classed as inactive in experiment [2], in experiment [18], in experiment [19], in experiment [3], in experiment [6] and in [9]. The molecule was classed as inactive in experiment [11], in experiment [15] and in experiment [16].

The record behind these values is PubChem BioAssay (EPA / NIEHS).
